The record followed here is PubChem BioAssay AID720676 (National Center for Advancing Translational Sciences (NCATS), 2013).

Results filed as inconclusive are left out. The source made the active and inactive calls. Calls follow the shape of the dose curve; as a rule, active = well fitted curve in the direction sought with a large enough effect; inconclusive = small, poorly fitted or top-dose-only effect, or another doubt; inactive = no such curve, though single readings can be large or run the other way.

The assay is described as follows: qHTS of small molecules that selectively kill Giardia lamblia: GS isolate Assay for SAR. The settings on record: Giardia lamblia GS isolate viability; series mostly up to 38.3 µM. From the text: Giardia lamblia is a human pathogen afflicting impoverished nations, and the most common cause of outbreaks of diarrhea in the United States. Giardia has been classified by the CDC as a category B bioterrorism organism. The favored anti giardiasis drugs in the US are metronidazole or tinidazole, compounds that have undesirable side effects. Moreover, increasing resistance to these drug regimens and recurrence remains a concern. It is thus clear that alternative drug treatments are needed.
In collaboration with the University of Maryland (College Park), a bioluminescence Giardia viability assay based on the trophozoites' ATP content was developed. This assay is suitable for high throughput screening, and miniaturized the assay for compound screening in 1536-well plates. The Molecular Libraries Small Molecule Repository (MLSMR) was screened against this assay to find compounds that selectively kill Giardia trophozoites (AID 540267). Selected compounds were re-acquired to confirm their trophozoite toxicity activity (AID 588397) and lead chemotypes were identified for medicinal chemistry optimization. The data herein is the result of the first round of SAR for this project. Decrease in luminescence signal indicative of tropozoite growth inhibition (inhibitors) is the desired outcome for this assay.
NIH Chemical Genomics Center [NCGC]
NIH Molecular Libraries Probe Centers Network [MLPCN]
Assay Submitter (PI): Osnat Herzberg, University of Maryland, College Park, MD.
Giardia assay media was dispensed to an assay plate at 2 ul / well volume. Twenty-three nanoliter / well compounds were pinned into the plates using the Kalypsys robotic system. Giardia trophozoites were dispensed into the well at a concentration of 100 cells / well and incubated anaerobically at 37C for 48 hours. After compound incubation, 4 ul/ well ATPLite 1-Step luminescence assay detection reagent was and the plates were incubated at room temperature. After 30 min of incubation with the detection reagent, luminescence signal was obtained using the PerkinElmer ViewLux plate reader. Data was then processed and normalized to both positive and negative controls. Biosafety level 2 laboratory practices were observed throughout the duration of this screen.
A general note: In qHTS, concentration-response curves come from the screen itself.
For `COc1cccc(NC(=S)N2CCN(c3ccc(Cl)c(Cl)c3)CC2)n1`, the compound was called inactive.
As for `Cc1ccnc(N=C(N)N2CCN(c3cccc(C(F)(F)F)c3)CC2)c1`, the entry is “inactive”; as for `Cc1cc(C)nc(NC(=S)N2CCN(c3ccc(Cl)cc3C(F)(F)F)CC2)c1`, “inactive”.
On to `Cc1cc(C)nc(NC(=S)N2CCN(c3ccc([N+](=O)[O-])cc3Cl)CC2)c1`, for which the result was inactive.
As for `Cc1cc(C)nc(NC(=S)N2CCN(c3ncccc3C#N)CC2)c1`, the entry is “inactive”.
For the compound `Cc1nc(CN(C)c2ncnc3ccc(-c4ccc5[nH]ncc5c4)cc23)cs1`, the result was inactive.
Turning to `Cc1cc(C)nc(NC(=S)N2CC3CN(c4ccc(Cl)cc4C(F)(F)F)CC3C2)c1` (stereo unspecified), the call was inactive.
Turning to `COc1ccnc(NC(=S)N2CCN(c3ccc(Cl)cc3Cl)CC2)c1`, the compound was called inactive.
The same measure for `FC(F)(F)c1cccc(N2CCN(C(=S)Nc3nccc4ccccc34)CC2)c1`: “inactive”.
On to `Cc1ccnc(NC(=S)N2CC3CN(c4cccc(C(F)(F)F)c4)CC3C2)c1` (stereo unspecified), for which the outcome was inactive.
For the compound `CC(Cc1ccccc1)C(=O)Nc1ccc(Cl)cc1C(=O)O` (stereo unspecified), the compound was called inactive.
With `Cc1ccnc(NC(=S)Nc2cccc(C(F)(F)F)c2)c1`, the result was inactive.
On to `COc1cccc(NC(=S)N2CCN(c3cc(Cl)cc(Cl)c3)CC2)n1`, for which the call was inactive.
With `S=C(Nc1cc(Cl)ccn1)N1CCN(c2cccc(Cl)c2Cl)CC1`, the outcome was inactive.
Consider `FC(F)(F)c1cc(N2CCN(C(=S)Nc3cc(Cl)ccn3)CC2)cc(C(F)(F)F)c1`, for which the compound was classed as inactive.
`Cc1cc(C)nc(NC(=S)N2CCN(c3ccc(Cl)c(Cl)c3)CC2)c1`: the outcome was inactive.
Consider `CSC(Cc1ccc(Cl)cc1)C(=O)Nc1ccc(Cl)cc1C(=O)O` (stereo unspecified), for which the call was inactive.
Consider `COc1ccnc(NC(=S)N2CCN(c3ncc(C(F)(F)F)cc3Cl)CC2)c1`, for which the compound was classed as inactive.
Turning to `Cc1ccnc(NC(=S)N2CCN(c3cccc(C(F)(F)F)c3)CC2)c1`, the call was inactive.
As to `Cc1cc(C)nc(NC(=S)N2CCN(c3ccc(Cl)cc3Cl)CC2)c1`, the call was inactive.
Turning to `COc1ccnc(NC(=S)N2CCN(c3cccc(Cl)c3Cl)CC2)c1`, the result was inactive.
As for `Cc1ccnc(NC(=S)N2CC3CN(c4ncc(C(F)(F)F)cc4Cl)CC3C2)c1` (stereo unspecified), the entry is “inactive”; as for `Cc1ccnc(NC(=S)N2CCCN(c3cccc(C(F)(F)F)c3)CC2)c1`, “inactive”; as for `Cc1ccnc(NC(=S)N[C@@H]2CCN(c3cccc(C(F)(F)F)c3)C2)c1`, “inactive”.
In the case of `Cc1ccnc(NC(=S)N2CCCc3ccc(C(F)(F)F)cc32)c1`, the result was inactive.
Turning to `FC(F)(F)c1cccc(N2CCN(C(=S)Nc3cc(C(F)(F)F)ccn3)CC2)c1`, the call was inactive.
